Calls of active or inactive are those of the source. Cut-off read from the data, not from the text of the source: active = activation above about 85%; inactive = the rest.
Target: Peroxisome proliferator-activated receptor gamma (Homo sapiens) (UniProt P37231)
Test: PPARg partial agonist activation, primary screen, cell-based, luciferase reporter, luminescence (AID 504452);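 note: Cos-1 cells carrying PPARgamma and a response element luciferase reporter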
Details: at 5 µM, stronger effect = higher value; activation (% of full agonist control): measured here: relative to full agonist control

Peroxisome proliferator-activated receptor gamma (Homo sapiens), sequence (P37231 whole entry, looked up): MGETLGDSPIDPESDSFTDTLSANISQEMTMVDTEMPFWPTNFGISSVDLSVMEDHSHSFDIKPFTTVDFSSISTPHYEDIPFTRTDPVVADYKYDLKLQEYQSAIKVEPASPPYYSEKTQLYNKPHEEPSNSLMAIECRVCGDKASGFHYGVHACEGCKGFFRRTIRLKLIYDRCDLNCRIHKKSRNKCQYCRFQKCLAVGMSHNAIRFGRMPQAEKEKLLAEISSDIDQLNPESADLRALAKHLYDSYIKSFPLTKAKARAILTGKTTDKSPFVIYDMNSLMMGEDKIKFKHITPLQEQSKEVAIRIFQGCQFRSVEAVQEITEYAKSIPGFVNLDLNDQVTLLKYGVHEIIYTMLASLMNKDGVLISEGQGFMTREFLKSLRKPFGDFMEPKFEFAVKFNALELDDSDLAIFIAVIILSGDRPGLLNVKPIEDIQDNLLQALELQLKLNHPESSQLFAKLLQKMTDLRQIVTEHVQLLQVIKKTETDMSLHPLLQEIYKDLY

Row | SMILES | activation (% of full agonist control) | activation (% of partial agonist control)
1 | CC(=O)Nc1cc(C(=O)N2CCC3(CC2)OCCO3)ccc1Sc1ccc(F)cc1 | 37.4% | 82.7% (inactive)
2 | O=C(O)COc1ccccc1/C=C1\C(=O)NC(=O)N(CCC2=CCCCC2)C1=O | 33.7% | 74.6% (inactive)

Reference: PubChem BioAssay AID504452 (The Scripps Research Institute Molecular Screening Center, 2011)
